Experimental data as given in PubChem BioAssay (Tox21).
Results filed as inconclusive are left out. Calls of active or inactive are those of the source. Unless noted, calls follow the shape of the dose curve; as a rule, active = well fitted curve in the direction sought with a large enough effect in the repeat runs; inconclusive = weak or mixed curves; inactive = no such curve, though single readings can be large; an effect the other way counts as inactive or inconclusive.

Experiments:
[1] = qHTS assay to identify small molecule antagonists of the TGF-beta/Smad signaling pathway - cell viability counter screen (AID 1346824); also: nearly all actives have a fitted effect of over 50% in size
Method in brief: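 SBE-bla HEK 293T cells, incubated overnight, then compound plus 0.25 ng/mL TGF-beta1 (stock added) for 5 hr at 37 C. Viability was read in the same wells by CellTiter-Glo luminescence after 30 min at room temperature.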

[2] = qHTS assay to identify small molecule agonists of the TGF-beta/Smad signaling pathway - cell viability counter screen (AID 1346829); also: top concentration of the series differs between compounds; nearly all actives have a fitted effect of over 45% in size
Method in brief: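 CellTiter-Glo luminescence readout; SBE-bla HEK 293T cells, overnight plating, compound 5 hr at 37 C/5% CO2, then bla substrate 2 hr RT, then CellTiter-Glo 30 min RT.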

[3] = qHTS assay to identify small molecule agonists of the TGF-beta/Smad signaling pathway (AID 1346859; active = well fitted activation curve with a large enough effect in the signal ratio in the repeat runs, not every such curve was filed as active; the % refers to the signal ratio; also: series mostly up to about 77 µM)
Method in brief: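 Reporter line: HEK 293T with stably integrated SBE-controlled beta-lactamase. Compound exposure lasts 5 hr at 37 C and 5% CO2; substrate loading follows for 2 hr at room temperature, with emission read at 460 and 530 nm.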

[4] = target: Thyrotropin-releasing hormone receptor (Homo sapiens) (UniProt P34981); assay: qHTS assay to identify small molecule antagonists of the thyrotropin-releasing hormone receptor (TRHR) signaling pathway (AID 1346877; active = well fitted inhibition curve with a large enough effect in the repeat runs, not every such curve was filed as active; also: series mostly up to about 51 µM)
Method in brief: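 TRHR-expressing HEK293 cells were seeded, cultured 18 h at 37 °C, then loaded with calcium dye for 2 h. Compounds were pre-incubated 5 min at room temperature before 1 nM TRH (final) was added, and kinetic fluorescence was recorded for 3 min.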

[5] = target: Thyrotropin-releasing hormone receptor (Homo sapiens) (UniProt P34981); assay: qHTS assay to identify small molecule agonists of the thyrotropin-releasing hormone receptor (TRHR) signaling pathway (AID 1346891; calls by dose curve; also: series mostly up to about 58 µM)
Method in brief: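 Cells: TRHR-Hek293, seeded and incubated 18 h. Dye loading: 2 h at 37 °C. Compound added from DMSO stock by pin tool. Read-out: kinetic calcium fluorescence over 3 min.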

[6] = Human pregnane X receptor (PXR) small molecule agonists, qHTS cell viability counter screen (AID 1346977); also: nearly all actives have a fitted effect of over 50% in size
Method in brief: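 Cytotoxicity counter screen run in the same wells as the PXR luciferase assay, using PXR-Luc HepG2 cells in charcoal-stripped serum medium. Viability: CellTiter-Fluor fluorescence after 24hr compound treatment.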

[7] = Caspase-3/7 induction in HepG2 cells by small molecules, qHTS assay (AID 1346978); also: nearly all actives have a fitted effect of over 15% in size
Method in brief: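 Wild-type HepG2 cells, 2,000/well, settled 5 hr at 37 C and 5% CO2, then compound-treated for 17 hr; caspase-3/7 activity read by luminescent Caspase-Glo 3/7 after 30 min at room temperature.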

[8] = Caspase-3/7 induction in CHO-K1 cells by small molecules, qHTS cell viability counter screen (AID 1346979); also: nearly all actives have a fitted effect of over 35% in size
Method in brief: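 Cytotoxicity counter screen run in parallel with the caspase-3/7 assay: CHO-K1 cells, 16hr compound treatment at 37C, then CellTiter-Fluor for 1hr before fluorescence reading.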

[9] = Caspase-3/7 induction in CHO-K1 cells by small molecules, qHTS assay (AID 1346980); also: nearly all actives have a fitted effect of over 15% in size
Method in brief: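 Wild-type CHO-K1 cells exposed to compounds for 17hr at 37 C, 5% CO2. Caspase-3/7 activity then measured by Caspase-Glo 3/7 luminescence after 30min at room temperature.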

[10] = target: Nuclear receptor subfamily 1 group I member 2 (Homo sapiens) (UniProt O75469); assay: Human pregnane X receptor (PXR) small molecule agonists, qHTS assay (AID 1346982); also: nearly all actives have a fitted effect of over 35% in size
Method in brief: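 PXR-Luc HepG2 cells (CYP3A4 promoter-driven luciferase) were seeded in medium with 5% charcoal-stripped FBS, left 5 hr at 37 C, then exposed to compounds in DMSO for 24 hr. Luminescence was read after ONE-Glo addition.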

[11] = target: Cytochrome P450 2C9 (Homo sapiens) (UniProt P11712); assay: Cytochrome P450 Family 2 Subfamily C Member 9 (CYP2C9) small molecule antagonists: luciferase reporter qHTS assay (AID 1671198); also: nearly all actives have a fitted effect of over 50% in size; also: potency is read from the fitted curve at half-maximal effect
Method in brief: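 P450-Glo proluciferin substrate with CYP2C9 enzyme; 10 min RT preincubation, then NADPH regeneration 1 h at 37C; luciferin detection reagent 20 min RT, luminescence in relative luminescence units.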

[12] = target: Voltage-gated inwardly rectifying potassium channel KCNH2 (Homo sapiens) (UniProt Q12809); assay: Human Ether-a-go-go-Related Gene (hERG) channel small molecule antagonists: fluorescence cell-based qHTS assay (AID 1671200);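 also: hERG-expressing U2OS cells given a thallium stimulus after FluxOR II dye loading; series mostly up to about 77 µM; nearly all actives have a fitted effect of over 50% in size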
Method in brief: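 Fluorescence at 540 nm emission (480 nm excitation) was recorded kinetically for 2 min at 1-second intervals once the thallium-containing stimulus reached cells previously loaded with FluxOR II dye.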

[13] = target: Cytochrome P450 3A4 (Homo sapiens) (UniProt P08684); assay: Cytochrome P450 Family 3 Subfamily A Member 4 (CYP3A4) small molecule antagonists: luciferase reporter qHTS assay (AID 1671201); also: nearly all actives have a fitted effect of over 50% in size; also: potency is read from the fitted curve at half-maximal effect
Method in brief: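 qHTS, 1536-well. CYP3A4 + proluciferin substrate, cpd 10 min RT → NADPH regen 1 h RT → detection reagent 20 min → luminescence (RLU). Ketoconazole positive control.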

[14] = Caspase-3/7 induction in HepG2 cells by small molecules, qHTS cell viability counter screen (AID 1346981); also: series mostly up to about 92 µM; nearly all actives have a fitted effect of over 30% in size
Method in brief: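 Wild-type HepG2 cells (2,000/well) were allowed to settle for 5 hr at 37 C, 5% CO2, then dosed with compounds in DMSO by pin transfer. After 16 hr at 37 C, CellTiter-Fluor was added and fluorescence read 1 hr later.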

[15] = target: Cytochrome P450 2C19 (Homo sapiens) (UniProt P33261); assay: Cytochrome P450 Family 2 Subfamily C Member 19 (CYP2C19) small molecule antagonists: luciferase reporter qHTS assay (AID 1671197); also: nearly all actives have a fitted effect of over 65% in size; also: potency is read from the fitted curve at half-maximal effect
Method in brief: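 Enzyme-substrate mix with proluciferin substrate (P450-Glo CYP2C19 system) preincubated with compounds 10 min at room temperature; NADPH regeneration solution added, 37C for 1 h; detection reagent stops reaction, luminescence read after 20 min. Ketoconazole positive control.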

[16] = target: Nuclear receptor subfamily 1 group I member 2 (Homo sapiens) (UniProt O75469); assay: Human pregnane X receptor (PXR) activation by small molecules, qHTS assay (AID 1346985); also: nearly all actives have a fitted effect of over 40% in size
Method in brief: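 DPX-2 cells (HepG2 co-transfected with a PXR response element and a CYP3A4-promoter luciferase construct) were seeded at 2,000 per well, rested 5 hr at 37C, then exposed to DMSO-dissolved compounds for 24 hr. Activation was read as luciferase luminescence.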

[17] = target: Cytochrome P450 2D6 (Homo sapiens) (UniProt P10635); assay: Cytochrome P450 Family 2 Subfamily D Member 6 (CYP2D6) small molecule antagonists: luciferase reporter qHTS assay (AID 1671196); also: nearly all actives have a fitted effect of over 50% in size; also: potency is read from the fitted curve at half-maximal effect
Method in brief: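 CYP2D6 enzyme–substrate mix was held with compound for 10 min at room temperature, then NADPH regeneration solution was added and the reaction ran 1 h at room temperature. Luciferin product was detected by luminescence after 20 min with detection reagent.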

[18] = target: Cytochrome P450 1A2 (Homo sapiens) (UniProt P05177); assay: Cytochrome P450 Family 1 Subfamily A Member 2 (CYP1A2) small molecule antagonists: luciferase reporter qHTS assay (AID 1671199); also: nearly all actives have a fitted effect of over 50% in size; also: potency is read from the fitted curve at half-maximal effect
Method in brief: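 Human CYP1A2 activity measured with a P450-Glo proluciferin substrate; compounds in DMSO preincubated 10 min at room temperature with enzyme-substrate mix, then NADPH regeneration system added for 1 h. Luciferin detection reagent, 20 min, luminescence read.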

[19] = target: Nuclear receptor subfamily 1 group I member 2 (Homo sapiens) (UniProt O75469); assay: CYP3A4 induction through human pregnane X receptor (PXR) by small molecules, qHTS assay (AID 1346984); also: nearly all actives have a fitted effect of over 40% in size
Method in brief: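 DPX-2 cells (HepG2 co-transfected with PXR and CYP3A4 promoter-luciferase) treated with compounds 24 h at 37C; luciferin-IPA CYP3A4 substrate 3uM final added for 3 h, then One-Glo; luminescence read. qHTS format.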
% is scaled to controls: 0 for no effect and ±100 for the full control effect.

Sequence of Cytochrome P450 1A2 (Homo sapiens) (P05177 whole entry, looked up): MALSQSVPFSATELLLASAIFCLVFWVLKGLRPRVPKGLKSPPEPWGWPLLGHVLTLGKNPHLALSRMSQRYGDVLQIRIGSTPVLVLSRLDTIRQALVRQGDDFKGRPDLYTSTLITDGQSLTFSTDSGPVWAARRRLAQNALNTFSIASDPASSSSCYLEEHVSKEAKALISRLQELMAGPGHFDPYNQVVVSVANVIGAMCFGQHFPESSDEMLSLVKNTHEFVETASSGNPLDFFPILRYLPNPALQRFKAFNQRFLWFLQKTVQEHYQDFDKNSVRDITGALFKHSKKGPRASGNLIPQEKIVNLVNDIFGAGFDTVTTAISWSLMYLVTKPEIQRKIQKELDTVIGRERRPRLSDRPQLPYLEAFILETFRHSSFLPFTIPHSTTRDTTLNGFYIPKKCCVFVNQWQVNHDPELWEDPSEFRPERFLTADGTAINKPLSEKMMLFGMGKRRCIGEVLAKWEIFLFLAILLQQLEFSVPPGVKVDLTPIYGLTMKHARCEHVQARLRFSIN
Sequence of Nuclear receptor subfamily 1 group I member 2 (Homo sapiens) (O75469 whole entry, looked up): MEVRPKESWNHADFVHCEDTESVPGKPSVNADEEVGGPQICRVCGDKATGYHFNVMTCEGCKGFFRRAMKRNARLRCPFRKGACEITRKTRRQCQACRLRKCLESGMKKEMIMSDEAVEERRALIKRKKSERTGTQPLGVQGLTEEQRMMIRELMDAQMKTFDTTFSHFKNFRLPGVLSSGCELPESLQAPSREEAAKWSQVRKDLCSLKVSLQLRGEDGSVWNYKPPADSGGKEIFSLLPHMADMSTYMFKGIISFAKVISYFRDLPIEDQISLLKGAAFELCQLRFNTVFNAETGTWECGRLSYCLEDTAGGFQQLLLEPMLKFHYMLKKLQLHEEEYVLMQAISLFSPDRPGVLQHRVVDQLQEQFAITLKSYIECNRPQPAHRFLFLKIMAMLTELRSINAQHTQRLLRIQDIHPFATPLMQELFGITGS
Sequence of Cytochrome P450 2C9 (Homo sapiens) (P11712 whole entry, looked up): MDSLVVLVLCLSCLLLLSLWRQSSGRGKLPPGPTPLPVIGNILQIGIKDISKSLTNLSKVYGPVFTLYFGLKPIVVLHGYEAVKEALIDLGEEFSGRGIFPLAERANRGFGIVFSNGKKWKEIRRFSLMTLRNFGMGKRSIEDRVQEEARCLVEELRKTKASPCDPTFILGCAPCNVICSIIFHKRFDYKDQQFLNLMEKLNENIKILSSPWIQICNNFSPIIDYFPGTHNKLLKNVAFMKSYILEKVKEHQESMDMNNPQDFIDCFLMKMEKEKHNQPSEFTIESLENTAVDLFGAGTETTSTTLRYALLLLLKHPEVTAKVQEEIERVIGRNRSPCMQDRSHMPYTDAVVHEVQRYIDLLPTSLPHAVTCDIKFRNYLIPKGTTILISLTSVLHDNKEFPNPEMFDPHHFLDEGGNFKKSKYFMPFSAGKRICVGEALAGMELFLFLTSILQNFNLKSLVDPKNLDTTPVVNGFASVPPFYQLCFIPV
Sequence of Voltage-gated inwardly rectifying potassium channel KCNH2 (Homo sapiens) (Q12809 whole entry, looked up): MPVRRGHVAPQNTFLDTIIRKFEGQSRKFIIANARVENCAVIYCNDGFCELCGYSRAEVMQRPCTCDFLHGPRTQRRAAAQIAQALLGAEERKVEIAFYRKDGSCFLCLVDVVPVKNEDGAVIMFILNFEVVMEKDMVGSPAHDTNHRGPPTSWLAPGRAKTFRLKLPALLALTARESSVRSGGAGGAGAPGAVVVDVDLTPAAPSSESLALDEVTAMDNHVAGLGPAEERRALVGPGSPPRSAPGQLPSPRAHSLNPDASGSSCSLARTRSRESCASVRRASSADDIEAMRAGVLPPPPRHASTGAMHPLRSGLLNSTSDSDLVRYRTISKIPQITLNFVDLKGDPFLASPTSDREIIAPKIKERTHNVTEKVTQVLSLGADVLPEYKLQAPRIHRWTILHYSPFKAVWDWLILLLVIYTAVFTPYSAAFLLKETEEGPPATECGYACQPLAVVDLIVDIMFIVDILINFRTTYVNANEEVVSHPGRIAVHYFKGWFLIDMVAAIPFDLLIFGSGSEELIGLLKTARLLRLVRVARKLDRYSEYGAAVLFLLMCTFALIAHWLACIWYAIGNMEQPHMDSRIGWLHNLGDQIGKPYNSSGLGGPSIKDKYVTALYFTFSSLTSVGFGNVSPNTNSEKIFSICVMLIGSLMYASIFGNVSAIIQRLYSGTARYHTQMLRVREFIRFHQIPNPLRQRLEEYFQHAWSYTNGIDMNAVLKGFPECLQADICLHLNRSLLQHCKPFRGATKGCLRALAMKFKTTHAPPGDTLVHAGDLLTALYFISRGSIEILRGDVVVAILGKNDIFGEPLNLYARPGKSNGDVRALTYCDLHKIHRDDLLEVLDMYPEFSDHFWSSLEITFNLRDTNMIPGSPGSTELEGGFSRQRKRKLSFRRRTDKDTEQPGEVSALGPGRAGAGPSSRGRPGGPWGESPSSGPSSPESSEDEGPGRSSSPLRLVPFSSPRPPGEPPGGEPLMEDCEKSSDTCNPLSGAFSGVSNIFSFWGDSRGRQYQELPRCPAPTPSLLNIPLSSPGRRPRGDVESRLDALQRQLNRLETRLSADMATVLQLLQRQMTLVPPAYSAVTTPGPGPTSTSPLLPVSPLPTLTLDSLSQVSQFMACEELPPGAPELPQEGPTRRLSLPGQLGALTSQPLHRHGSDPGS
Sequence of Cytochrome P450 2D6 (Homo sapiens) (P10635 whole entry, looked up): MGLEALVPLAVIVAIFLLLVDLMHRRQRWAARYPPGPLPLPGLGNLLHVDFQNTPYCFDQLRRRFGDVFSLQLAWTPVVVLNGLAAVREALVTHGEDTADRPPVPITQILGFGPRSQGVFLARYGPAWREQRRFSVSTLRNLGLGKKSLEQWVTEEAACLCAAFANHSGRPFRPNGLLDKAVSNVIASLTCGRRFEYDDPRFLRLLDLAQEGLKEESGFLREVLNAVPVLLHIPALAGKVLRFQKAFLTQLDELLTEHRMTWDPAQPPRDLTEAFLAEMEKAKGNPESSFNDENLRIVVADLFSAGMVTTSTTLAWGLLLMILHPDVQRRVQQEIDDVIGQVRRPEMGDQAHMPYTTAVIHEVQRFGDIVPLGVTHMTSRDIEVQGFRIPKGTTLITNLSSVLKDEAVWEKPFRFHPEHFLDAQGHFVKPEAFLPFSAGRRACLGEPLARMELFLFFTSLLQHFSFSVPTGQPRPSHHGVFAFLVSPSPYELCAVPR
Sequence of Cytochrome P450 2C19 (Homo sapiens) (P33261 whole entry, looked up): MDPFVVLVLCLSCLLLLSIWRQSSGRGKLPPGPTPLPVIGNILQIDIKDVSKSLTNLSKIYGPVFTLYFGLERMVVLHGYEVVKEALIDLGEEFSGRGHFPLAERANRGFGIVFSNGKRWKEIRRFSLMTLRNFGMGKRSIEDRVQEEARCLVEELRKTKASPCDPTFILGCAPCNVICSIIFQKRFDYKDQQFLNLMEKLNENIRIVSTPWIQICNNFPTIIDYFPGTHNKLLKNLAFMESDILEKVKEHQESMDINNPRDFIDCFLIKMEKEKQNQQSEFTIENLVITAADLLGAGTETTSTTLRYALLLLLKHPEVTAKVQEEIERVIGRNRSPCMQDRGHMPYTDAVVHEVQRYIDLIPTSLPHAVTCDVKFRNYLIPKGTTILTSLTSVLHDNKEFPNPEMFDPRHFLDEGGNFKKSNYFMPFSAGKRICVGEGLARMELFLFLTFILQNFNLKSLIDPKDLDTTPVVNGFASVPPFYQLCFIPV
Sequence of Cytochrome P450 3A4 (Homo sapiens) (P08684 whole entry, looked up): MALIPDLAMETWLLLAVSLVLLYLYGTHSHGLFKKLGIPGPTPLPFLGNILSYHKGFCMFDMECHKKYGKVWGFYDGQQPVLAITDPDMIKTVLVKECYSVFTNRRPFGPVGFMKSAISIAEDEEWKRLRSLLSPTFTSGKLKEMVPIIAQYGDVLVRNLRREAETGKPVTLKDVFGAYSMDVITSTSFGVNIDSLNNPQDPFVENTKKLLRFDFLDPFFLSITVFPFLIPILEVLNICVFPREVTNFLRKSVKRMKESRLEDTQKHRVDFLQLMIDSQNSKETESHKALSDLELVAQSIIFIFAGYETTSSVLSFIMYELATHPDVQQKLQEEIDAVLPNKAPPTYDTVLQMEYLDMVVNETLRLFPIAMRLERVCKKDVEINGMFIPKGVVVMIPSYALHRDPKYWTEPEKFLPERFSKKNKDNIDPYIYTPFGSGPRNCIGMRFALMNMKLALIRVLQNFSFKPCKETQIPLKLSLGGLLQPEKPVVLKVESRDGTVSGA
Sequence of Thyrotropin-releasing hormone receptor (Homo sapiens) (P34981 whole entry, looked up): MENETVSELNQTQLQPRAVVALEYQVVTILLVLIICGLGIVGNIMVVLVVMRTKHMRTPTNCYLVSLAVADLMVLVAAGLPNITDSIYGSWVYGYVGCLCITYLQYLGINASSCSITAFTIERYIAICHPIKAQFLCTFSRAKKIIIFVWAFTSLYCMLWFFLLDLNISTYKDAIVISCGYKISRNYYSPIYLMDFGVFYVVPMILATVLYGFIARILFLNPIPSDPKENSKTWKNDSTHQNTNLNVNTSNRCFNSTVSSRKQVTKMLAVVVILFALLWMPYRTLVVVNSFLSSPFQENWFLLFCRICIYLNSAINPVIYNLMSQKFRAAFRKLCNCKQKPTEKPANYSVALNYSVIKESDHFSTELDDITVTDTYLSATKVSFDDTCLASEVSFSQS

CCCC(=O)OCCC(C)CCC=C(C)C (configuration not stated)
active: Potency [11] 20 µM | Potency [13] 4.48 µM
inactive: outcome [1] | outcome [2] | outcome [3] | outcome [4] | outcome [5] | outcome [6] | outcome [7] | Potency [8] | outcome [9] | Potency [10] | Potency [12]

CCC/C=C(\C=O)CC
inactive: outcome [1] | outcome [2] | outcome [3] | outcome [4] | outcome [5] | outcome [6] | outcome [7] | Potency [8] | outcome [9] | outcome [14] | Potency [12]
active: Potency [15] 39.9 µM | Potency [11] 63.3 µM | Potency [13] 39.9 µM

N[C@@H](Cc1ccc(O)cc1)C(=O)O
inactive: viability change, negative = cytotoxic [1] -8.39% [at 6.97 µM] | activity change, negative = cytotoxicity [2] 9.15% [at 6.97 µM] | activation [3] 4.2% [at 6.97 µM] | activity, negative = inhibition [4] -2.4% [at 4.65 µM] | activation [5] -0.36% [at 5.23 µM] | activity change, negative = cytotoxicity [6] -1.74% [at 8.39 µM] | caspase activation [7] -1.72% [at 8.39 µM] | activity change, negative = cytotoxicity [8] 1.62% [at 8.39 µM] | caspase-3/7 activation [9] -1.08% [at 8.39 µM] | activation [10] -5.23% [at 8.39 µM] | Potency [16]

C=CCSSCCC
active: Potency [17] 56.2 µM
inactive: outcome [1] | outcome [2] | outcome [3] | outcome [4] | outcome [6] | outcome [7] | Potency [8] | outcome [9] | outcome [14] | Potency [10] | Potency [15] | Potency [11] | Potency [18] | Potency [13]

CC1(C)[C@H]2CC[C@](C)(C2)[C@H]1O
inactive: outcome [1] | outcome [2] | outcome [3] | outcome [4] | outcome [6] | outcome [7] | Potency [8] | outcome [9] | Potency [10] | Potency [17] | Potency [15] | Potency [11] | Potency [12]

Cn1c(=O)c2[nH]c(Br)nc2n(C)c1=O
inactive: outcome [1] | outcome [2] | outcome [3] | outcome [4] | outcome [6] | outcome [7] | Potency [8] | outcome [9] | outcome [14] | Potency [10] | Potency [19] | Potency [16] | Potency [17] | Potency [15] | Potency [11]
active: Potency [18] 24.5 µM

CC(=O)c1cc(C)oc1C
active: Potency [15] 32.9 µM
inactive: outcome [1] | outcome [2] | outcome [3] | outcome [4] | outcome [6] | outcome [7] | Potency [8] | outcome [9] | Potency [10] | Potency [17] | Potency [11] | Potency [18] | Potency [12] | Potency [13]
